Inconclusive results are not listed. Activity calls are given as the source filed them. Calls follow the shape of the dose curve; as a rule, active = well fitted inhibition curve with a large enough effect; inconclusive = small, poorly fitted or top-dose-only effect; inactive = flat fitted curve, though single readings scatter.
Columns and labels:
CRL-7250 = normal cell line; assay: Cytotoxic Profiling of Annotated Libraries Using Quantitative High-Throughput Screening (AID 1296008); conditions: Five cell lines viability, CellTiter-Glo ATP luminescence, 48-72 h; max response: stronger effect = lower value; also: nearly all actives have a fitted effect of over 60% in size
Outline: (§1)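 Compounds were pin-transferred onto cells and incubated 48 or 72 hr at 37 degree Celsius, 95% humidity. CellTiter-Glo was added, plates sat 10 min at room temperature, then ATP-coupled luminescence was imaged as the viability read-out.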

HEK293 = assay: as above; conditions: Five cell lines viability, CellTiter-Glo ATP luminescence, 48-72 h; max response: stronger effect = lower value
Outline: as §1
% is scaled to controls: 0 for no effect and ±100 for the full control effect; potency is read from the fitted curve at half-maximal effect.

Row | SMILES | Potency (CRL-7250) | Potency (HEK293) | max response (CRL-7250) | max response (HEK293)
1 | CN1CCN(c2ccc(C(=O)Nc3n[nH]c4ccc(Cc5cc(F)cc(F)c5)cc34)c(NC3CCOCC3)c2)CC1 | 20.9 µM (active) | 7.41 µM (active) |  | 
2 | CC(=O)O[C@@H]1[C@@H](O)[C@H](C)O[C@@H](O[C@H]2[C@@H]3C=CO[C@@H](O[C@@H]4O[C@H](CO)[C@@H](O)[C@H](O)[C@H]4O)[C@@H]3[C@@]3(CO)O[C@@H]23)[C@@H]1OC(=O)/C=C/c1ccccc1 |  |  | -1.26% (inactive) | 2% (inactive)
3 | CC(C)(O)CC(CO)NC(=O)CC(O)CC(=O)Cc1ccccc1 (centres undefined) |  |  | 2.18% (inactive) | 0.672% (inactive)
4 | CC(C)=CCC/C(C)=C/CO[C@@H]1O[C@H](CO)[C@@H](O)[C@H](O)[C@H]1O |  |  | -5.48% (inactive) | 1.41% (inactive)
5 | CC/C=C\CC1C(=O)C=CC1(CCCCCCCC(=O)O)OC(C)=O (centres undefined) |  |  | -0.322% (inactive) | 2.73% (inactive)
6 | C/C1=C\CC[C@]2(C)O[C@@H]2[C@H](O)[C@H](C(C)C)[C@H](OC(=O)/C=C/c2ccccc2)C1 |  |  | -51% (inactive) | -26.5% (inactive)
7 | C[C@@H]1O[C@@H](O[C@H]2[C@H](O[C@H]3[C@H](O[C@H]4CC[C@@]5(C)C(CC[C@]6(C)C5CC=C5[C@@H]7CC(C)(C)CC[C@]7(C(=O)O[C@@H]7O[C@H](CO)[C@@H](O[C@@H]8O[C@@H](C)[C@H](O)[C@@H](O)[C@H]8O)[C@H](O)[C@H]7O)CC[C@]56C)C4(C)C)OC[C@H](O)[C@@H]3O)O[C@H](CO)[C@@H](O)[C@@H]2O)[C@H](O)[C@H](O)[C@H]1O (some centres undefined) |  |  | -33.4% (inactive) | -93.1% (inactive)

From PubChem BioAssay (NCATS)
